SARS PLP yeast: qHTS of Yeast-based Assay for SARS-CoV PLP. S. cerevisiae expressing SARS-CoV PLpro, growth rescue. Potency, µM (top dose mostly 32.9 µM), inactives show at the highest dose activity, positive = growth rescue, usual class: activators. 330,000 compounds, 0.19% hits. AID 485353, 2010; calls by dose curve; note: 0% is about no effect; nearly all actives have a fitted effect of over 55% in size
Pf growth 48h: Primary qHTS for delayed death inhibitors of the malarial parasite plastid, 48 hour incubation; P. falciparum luciferase growth in erythrocytes, 48 h; Potency, µM (series often up to 28.7 µM), for the others: at the top dose activity change, negative = inhibition, hits mostly inhibitors; 310,000 compounds, 5.9% hits; note: % is set by controls: 0 for no effect and ±100 for the full control effect
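Firefly luciferase activity from engineered P. falciparum reports growth; inhibitors lower the luminescent signal. Cultures contained 2% hematocrit erythrocytes at 0.1% final parasitemia.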
Pf growth 96h: Primary qHTS for delayed death inhibitors of the malarial parasite plastid, 96 hour incubation | AID 504834, 2011 | 320,000 compounds, 6.9% hits | P. falciparum luciferase reporter growth, 96 h | Potency, µM (series often up to 28.7 µM), for the others: top-dose activity change, negative = inhibition, actives largely listed as inhibitors; note: % is set by controls: 0 for no effect and ±100 for the full control effect
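Erythrocytes infected with luciferase-expressing P. falciparum were dispensed at 2% hematocrit and 0.05% parasitemia (final), then incubated with compounds 96 hours at 37 C in 5% CO2. Luminescence after detection reagent addition reported growth.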
Sm TGR block: qHTS Assay for the Inhibitors of Schistosoma Mansoni Peroxiredoxins | Schistosoma mansoni thioredoxin glutathione reductase (TGR), Q962Y6 | purified TGR, DTNB reduction, TNB absorbance 405 nm | Potency, µM (highest dose often 114 µM), without a hit: at the top dose activity change, negative = inhibition, actives largely listed as inhibitors | 360,000 compounds, 3% hits | AID 485364, 2010; note: % is set by controls: 0 for no effect and ±100 for the full control effect; nearly all actives have a fitted effect of over 60% in size
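TGR 20 nM + NADPH 100 uM (dispensed conc.), cpd preinc 15 min RT; start with NADPH (500 uM addition) then DTNB (15 mM addition). Kinetic TNB absorbance, 405 nm filter. Four-parameter Hill fit across titration.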
* hit, by the source's call; ? = inconclusive; nt = no result given; [ ] = dose if it differs, or a comment. Shown are actives, neighbours in structure and some others; about 12% of the full set was active somewhere. Unless noted, calls come from the whole dose curve; as a rule, active = well fitted curve in the direction sought with a large enough effect; inconclusive = small, poorly fitted or top-dose-only effect, or another doubt; inactive = no such curve, though single readings can be large; an effect the other way counts as inactive or inconclusive. Potency is the fitted concentration of half-maximal effect.

SMILES	SARS PLP yeast	Pf growth 48h	Pf growth 96h	Sm TGR block
Cc1nn(CC(=O)OCC(=O)c2ccc(OC(F)F)cc2)c(C)c1[N+](=O)[O-]	-1%	4%	34%	8%
Cc1ccc(S(=O)(=O)Nc2nc3ccc(N)cc3s2)cc1	-1%	4%	15%	-25%
CCCCCOC(=O)CSc1ncnc2c1sc1nc(N3CCOCC3)c3c(c12)CCCC3	nt	nt	nt	-1%
CC1Cc2ccccc2N1C(=O)CN(C)CC(=O)Nc1ccc(F)cc1 (stereo not drawn)	-12%	?	?	-17%
Cc1ccc2cccc(N)c2n1	0%	-15%	0.93µM*	1%
COC(=O)c1ccccc1NC(=O)c1ccc(COc2cccc3ccccc23)o1	3%	-7%	nt	56µM*
O=C(c1ccco1)N1CCN(c2ccc([N+](=O)[O-])cc2F)CC1	-3%	15%	16%	35µM*
Cc1cccc(OCC(=O)NN2C(=O)C3C4C=CC(O4)C3C2=O)c1 (stereo not drawn)	0%	-2%	-9%	nt
CCN(CC)CCNc1nc2nonc2nc1NCCN(CC)CC	2%	8.3µM*	12µM*	7%
COc1ccc(CCNC2CC(=O)N(CCc3ccc(OC)c(OC)c3)C2=O)cc1 (stereo not drawn)	-4%	nt	4.7µM*	?
O=C1[C@H]2[C@@H](c3ccc(F)cc3)N3C(=O)N(c4cccc(F)c4)C(=O)[C@@]3(Cc3ccc(Cl)cc3)[C@H]2C(=O)N1C1CCCCC1	-1%	15µM*	8.3µM*	2%
Cc1nn(C)c2c1c(C(F)(F)F)cc(=O)n2C(C)C(=O)NCCc1ccccc1 (stereo not drawn)	nt	nt	nt	-4%
Cc1cccc(NC(=O)CN(C)S(=O)(=O)c2ccc3c(c2)n(C)c(=O)c(=O)n3C)c1C	-2%	-10%	?	0%
CCS(=O)(=O)N1CCC(NC(C)=O)(c2ccccc2)CC1	5%	0%	-19%	3%
COc1ccccc1C(=O)Nc1ccc(S(=O)(=O)N2CCCCC2)cc1	-2%	-17%	?	-4%
CCOC(=O)c1c(NC(=O)CSc2nnnn2C)sc(C)c1-c1ccc(C)cc1	8%	8.3µM*	2.3µM*	7%
CCOc1cc(C(=O)NC(=S)Nc2cccnc2)cc(OCC)c1OCC	11%	6%	-5%	50µM*
Cc1ccc2occ(-c3cc(-c4ccc(Cl)cc4)nc4c3COc3ccccc3-4)c(=O)c2c1	nt	nt	nt	7%
COc1cc(C(=O)Nc2nc3ccc(S(C)(=O)=O)cc3s2)cc(OC)c1C	-1%	?	7.4µM*	-8%
COc1ccc(NC(=O)CN(C)C(=O)c2cc(-c3ccncc3)nc3ccccc23)cc1	3%	?	?	6%
COc1ccc(NC(=O)Cn2c(=O)n(Cc3ccco3)c(=O)c3cc(OC)c(OC)cc32)cc1	nt	nt	nt	0%
Clc1ccc(CN2C3=NCCCN3c3ccccc32)cc1	2%	?	?	-6%
Cn1c(=O)c2c(-c3ccccc3)n3c(c2n(C)c1=O)C(c1ccccc1[N+](=O)[O-])Nc1ccccc1-3 (stereo not drawn)	nt	nt	nt	-26%
Cc1cccn2cc(-c3cccc(NC(=O)C(C)C)c3)nc12	nt	nt	nt	0%
Cc1ccc(Cl)cc1N1CCN(CCCNC(=O)C2COc3ccccc3C2)CC1 (stereo not drawn)	nt	nt	nt	-15%
SMILES	SARS PLP yeast	Pf growth 48h	Pf growth 96h	Sm TGR block
Cc1ccc(C2(c3ccccc3)NC(=O)N(CC(=O)NC3CCCCC3)C2=O)cc1C (stereo not drawn)	0%	?	?	2%
O=C(NCCCN1CCOCC1)c1ccccc1N1C(=O)[C@@H]2Cc3c([nH]c4ccccc34)C(c3ccc(F)cc3)N2C1=O (stereo partly drawn)	2%	13µM*	?	-3%
COc1ccc(NC(=O)C2C3C=CC(C3)C2C(=O)O)cc1 (stereo not drawn)	0%	7%	20%	-17%
O=C(Nc1ccc(-c2cn3ccsc3n2)cc1)C1CC1	-13%	-3%	9.3µM*	12%
O=C(OCC(=O)N1CCCc2ccccc21)c1cc(Cl)ccc1O	?	17%	0%	-32%
Cc1cccn2c(=O)c(C(=O)NCCc3ccccc3)c(O)nc12	nt	nt	nt	6%
CN(C)c1ccc(C(=O)N2CCCC2)cc1	2%	43%	12µM*	5%
Oc1ccc(C[C@@H]2CNCCN2CCc2cc(C(F)(F)F)cc(C(F)(F)F)c2)cc1	-12%	8.3µM*	?	-11%
COC(=O)c1ccc(C(=O)OC)c(NC(=O)c2c(-c3ccccc3)noc2C)c1	nt	nt	nt	-4%
CCCc1ccc(Oc2cc(Cl)nc(N)n2)cc1	-5%	78%	?	5%
COc1ccc(C2C(C(=O)OCC3CCCO3)=C(C)NC3=C2C(=O)CC(c2ccco2)C3)cc1O (stereo not drawn)	-1%	?	10µM*	-18%
COc1ccc(CCC(C)NCC2CCCCC2)cc1 (stereo not drawn)	-16%	?	13µM*	-7%
COCCn1c(=NC(=O)c2ccc(S(=O)(=O)N3CCc4ccccc4C3)cc2)sc2cc(S(N)(=O)=O)ccc21	21%	?	7.4µM*	1%
O=C(/C=C/c1ccccc1Cl)Nc1cccc(O)c1	2%	278%	375%	4%
CSc1ccc(CCNC(=O)Cn2ncc3c(=O)oc4ccc(C)cc4c32)cc1	nt	nt	nt	2%
O=C(CSc1ccc2nnc(-c3ccccn3)n2n1)Nc1ccccc1F	9%	9.3µM*	-31%	-20%
CCOC(=O)C1CCCN(c2c(N3CCOCC3)c(=O)c2=O)C1 (stereo not drawn)	2%	nt	?	3%
Clc1ccc(-c2nc(/C=N/N3CCOCC3)c3ccccn23)cc1	1%	61%	157%	45µM*
Cc1ccc(-c2nnc(SCC(=O)NC3CCCC3)nc2-c2ccc(C)cc2)cc1	nt	nt	nt	-17%
O=S(=O)(NCC(c1cccs1)S(=O)(=O)c1ccccc1)c1ccc(F)cc1 (stereo not drawn)	nt	nt	nt	0.5µM*
COc1cc(/C=C/C(=O)NC(=O)c2ccccc2O)ccc1O	1%	?	-7%	-6%
O=C(Cc1ccccc1)Nc1cccc(N2CCCC2)c1	0%	?	nt	32µM*
COc1ccccc1C1=CC(=O)C[C@H](c2ccc(Cl)cc2)C1	0%	7.4µM*	?	-4%
CCCCOc1ccc(C(O)(CCN2CCOCC2)c2ccccc2)cc1 (stereo not drawn)	-2%	?	0%	14µM*
OC(CNCC1CCCO1)Cn1c2ccc(Cl)cc2c2cc(Cl)ccc21 (stereo not drawn)	-12%	0.37µM*	29%	-2%
Cc1ccc(S(=O)(=O)N(C)C(C)CCc2ccco2)cc1 (stereo not drawn)	7%	?	-25%	50µM*
